About 8,800 targets were measured; listed, in parts, are those with a hit and a random draw of the rest. About 0.5% of all pairs of compound and target were hits.

UniProt Q8WV92, sequence (Q8WV92 whole entry, looked up): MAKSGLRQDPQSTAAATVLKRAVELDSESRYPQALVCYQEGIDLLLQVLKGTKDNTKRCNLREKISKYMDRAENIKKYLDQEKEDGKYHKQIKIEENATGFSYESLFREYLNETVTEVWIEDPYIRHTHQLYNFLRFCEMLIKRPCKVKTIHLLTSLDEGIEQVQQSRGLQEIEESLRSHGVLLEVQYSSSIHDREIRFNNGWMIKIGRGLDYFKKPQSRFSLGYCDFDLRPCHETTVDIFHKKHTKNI
UniProt P11279, sequence (P11279 whole entry, looked up): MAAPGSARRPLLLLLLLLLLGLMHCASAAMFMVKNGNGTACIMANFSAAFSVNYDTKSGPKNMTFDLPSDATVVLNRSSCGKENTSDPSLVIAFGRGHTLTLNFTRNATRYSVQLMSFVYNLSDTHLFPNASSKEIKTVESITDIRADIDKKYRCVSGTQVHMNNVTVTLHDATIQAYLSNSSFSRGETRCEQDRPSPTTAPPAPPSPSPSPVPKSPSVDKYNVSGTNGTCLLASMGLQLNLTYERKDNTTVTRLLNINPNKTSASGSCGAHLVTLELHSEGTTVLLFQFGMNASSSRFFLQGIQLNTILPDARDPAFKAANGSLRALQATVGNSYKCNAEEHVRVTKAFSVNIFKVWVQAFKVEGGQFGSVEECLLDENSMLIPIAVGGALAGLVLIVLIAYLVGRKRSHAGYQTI
UniProt Q9Y4K4, sequence (Q9Y4K4 whole entry, looked up): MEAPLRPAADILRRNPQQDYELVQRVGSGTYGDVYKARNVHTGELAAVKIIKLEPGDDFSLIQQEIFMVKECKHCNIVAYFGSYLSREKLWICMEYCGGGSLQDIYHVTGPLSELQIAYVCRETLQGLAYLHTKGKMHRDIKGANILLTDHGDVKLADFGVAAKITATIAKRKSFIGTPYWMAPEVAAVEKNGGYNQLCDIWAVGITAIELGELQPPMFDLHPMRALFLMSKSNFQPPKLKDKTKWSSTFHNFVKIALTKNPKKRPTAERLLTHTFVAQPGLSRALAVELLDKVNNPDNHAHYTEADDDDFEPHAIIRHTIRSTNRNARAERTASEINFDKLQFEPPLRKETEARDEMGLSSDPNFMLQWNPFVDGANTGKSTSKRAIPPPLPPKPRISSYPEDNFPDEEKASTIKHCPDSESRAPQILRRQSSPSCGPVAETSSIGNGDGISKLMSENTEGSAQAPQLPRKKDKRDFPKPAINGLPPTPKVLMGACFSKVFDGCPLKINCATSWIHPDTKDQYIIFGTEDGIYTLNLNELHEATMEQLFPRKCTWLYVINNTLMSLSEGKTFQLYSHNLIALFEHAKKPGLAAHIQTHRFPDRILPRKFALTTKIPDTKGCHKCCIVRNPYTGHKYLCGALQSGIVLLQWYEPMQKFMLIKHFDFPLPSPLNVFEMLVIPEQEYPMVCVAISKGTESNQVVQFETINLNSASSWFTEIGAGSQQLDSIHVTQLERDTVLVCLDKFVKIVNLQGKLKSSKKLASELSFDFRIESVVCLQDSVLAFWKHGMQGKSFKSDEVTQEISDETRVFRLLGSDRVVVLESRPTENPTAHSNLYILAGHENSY
UniProt Q2VIQ3, sequence (Q2VIQ3 whole entry, looked up): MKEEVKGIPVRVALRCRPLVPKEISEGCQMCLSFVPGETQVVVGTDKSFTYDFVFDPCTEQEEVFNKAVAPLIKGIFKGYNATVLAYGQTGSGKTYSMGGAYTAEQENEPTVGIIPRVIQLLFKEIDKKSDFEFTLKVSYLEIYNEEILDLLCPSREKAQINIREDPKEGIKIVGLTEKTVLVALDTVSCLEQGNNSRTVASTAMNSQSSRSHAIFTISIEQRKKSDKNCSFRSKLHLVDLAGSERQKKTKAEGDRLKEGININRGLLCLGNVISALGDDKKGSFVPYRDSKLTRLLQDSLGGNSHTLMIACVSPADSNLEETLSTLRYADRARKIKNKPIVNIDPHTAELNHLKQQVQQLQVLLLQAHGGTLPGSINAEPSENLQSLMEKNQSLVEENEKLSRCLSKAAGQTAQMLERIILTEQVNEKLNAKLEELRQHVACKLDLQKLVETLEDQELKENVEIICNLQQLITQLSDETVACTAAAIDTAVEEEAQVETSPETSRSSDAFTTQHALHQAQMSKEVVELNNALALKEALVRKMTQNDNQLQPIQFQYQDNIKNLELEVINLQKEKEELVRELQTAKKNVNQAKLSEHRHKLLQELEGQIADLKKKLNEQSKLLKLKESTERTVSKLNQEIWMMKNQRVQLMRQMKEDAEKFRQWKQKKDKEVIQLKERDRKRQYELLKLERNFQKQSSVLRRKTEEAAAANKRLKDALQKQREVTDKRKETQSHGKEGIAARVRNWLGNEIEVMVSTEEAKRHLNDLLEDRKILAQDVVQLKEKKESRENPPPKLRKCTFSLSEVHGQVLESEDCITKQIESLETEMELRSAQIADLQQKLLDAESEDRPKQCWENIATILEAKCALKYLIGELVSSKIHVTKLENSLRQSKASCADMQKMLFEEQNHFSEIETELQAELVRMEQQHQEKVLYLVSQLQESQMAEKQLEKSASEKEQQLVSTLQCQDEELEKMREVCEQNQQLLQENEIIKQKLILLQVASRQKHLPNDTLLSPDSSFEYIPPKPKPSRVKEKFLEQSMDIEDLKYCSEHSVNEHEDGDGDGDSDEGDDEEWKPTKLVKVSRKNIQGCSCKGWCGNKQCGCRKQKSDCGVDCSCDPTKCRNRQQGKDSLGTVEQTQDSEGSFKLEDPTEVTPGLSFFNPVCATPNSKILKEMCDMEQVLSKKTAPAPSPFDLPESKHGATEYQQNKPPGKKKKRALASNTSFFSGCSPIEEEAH
UniProt P48449, sequence (P48449 whole entry, looked up): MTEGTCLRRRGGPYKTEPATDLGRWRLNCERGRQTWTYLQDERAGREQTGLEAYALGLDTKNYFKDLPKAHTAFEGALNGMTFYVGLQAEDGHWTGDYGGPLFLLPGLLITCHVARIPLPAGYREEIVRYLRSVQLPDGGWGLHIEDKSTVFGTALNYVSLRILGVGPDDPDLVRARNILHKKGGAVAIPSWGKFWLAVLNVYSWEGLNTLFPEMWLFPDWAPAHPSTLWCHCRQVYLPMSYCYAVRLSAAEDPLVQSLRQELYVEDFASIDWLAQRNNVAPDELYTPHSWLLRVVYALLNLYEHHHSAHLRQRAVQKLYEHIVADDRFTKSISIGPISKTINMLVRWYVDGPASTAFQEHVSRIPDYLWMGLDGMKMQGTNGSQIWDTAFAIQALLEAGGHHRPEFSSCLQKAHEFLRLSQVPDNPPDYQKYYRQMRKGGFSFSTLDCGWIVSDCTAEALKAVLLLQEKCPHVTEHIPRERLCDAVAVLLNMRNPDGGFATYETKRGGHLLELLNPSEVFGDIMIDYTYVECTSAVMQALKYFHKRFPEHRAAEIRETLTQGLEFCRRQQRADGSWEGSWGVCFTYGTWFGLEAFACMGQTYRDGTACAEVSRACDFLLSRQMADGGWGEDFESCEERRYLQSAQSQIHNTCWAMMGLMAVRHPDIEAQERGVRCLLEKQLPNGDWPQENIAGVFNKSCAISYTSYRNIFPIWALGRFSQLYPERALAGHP
UniProt P08473, sequence (P08473 whole entry, looked up): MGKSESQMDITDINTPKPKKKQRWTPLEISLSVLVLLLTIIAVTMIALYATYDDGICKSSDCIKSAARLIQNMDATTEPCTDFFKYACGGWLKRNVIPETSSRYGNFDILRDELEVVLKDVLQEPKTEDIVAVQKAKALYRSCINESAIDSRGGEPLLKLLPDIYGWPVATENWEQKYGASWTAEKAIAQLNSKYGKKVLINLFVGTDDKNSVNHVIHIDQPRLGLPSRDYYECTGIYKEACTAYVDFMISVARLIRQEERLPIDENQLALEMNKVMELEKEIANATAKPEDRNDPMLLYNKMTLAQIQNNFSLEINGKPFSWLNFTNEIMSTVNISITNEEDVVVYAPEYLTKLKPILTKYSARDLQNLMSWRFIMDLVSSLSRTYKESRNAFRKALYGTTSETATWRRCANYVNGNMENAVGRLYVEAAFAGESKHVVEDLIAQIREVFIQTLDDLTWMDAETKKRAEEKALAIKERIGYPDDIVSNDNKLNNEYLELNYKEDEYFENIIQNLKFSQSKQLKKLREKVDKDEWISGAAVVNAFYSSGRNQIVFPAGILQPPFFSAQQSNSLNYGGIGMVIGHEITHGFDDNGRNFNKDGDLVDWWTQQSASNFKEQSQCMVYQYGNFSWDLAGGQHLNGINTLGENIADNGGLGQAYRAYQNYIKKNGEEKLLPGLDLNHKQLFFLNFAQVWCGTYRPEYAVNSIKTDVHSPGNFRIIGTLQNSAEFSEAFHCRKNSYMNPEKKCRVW
UniProt O15243, sequence (O15243 whole entry, looked up): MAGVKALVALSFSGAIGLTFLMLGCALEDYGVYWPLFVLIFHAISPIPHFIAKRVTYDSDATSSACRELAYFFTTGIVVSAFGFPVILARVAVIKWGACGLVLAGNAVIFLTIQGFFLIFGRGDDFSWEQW
UniProt O14880, sequence (O14880 whole entry, looked up): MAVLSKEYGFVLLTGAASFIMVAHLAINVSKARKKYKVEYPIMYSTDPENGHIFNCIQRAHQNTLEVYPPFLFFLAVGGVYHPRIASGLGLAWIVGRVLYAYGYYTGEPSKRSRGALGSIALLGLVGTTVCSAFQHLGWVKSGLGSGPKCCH
UniProt P27361, sequence (P27361 whole entry, looked up): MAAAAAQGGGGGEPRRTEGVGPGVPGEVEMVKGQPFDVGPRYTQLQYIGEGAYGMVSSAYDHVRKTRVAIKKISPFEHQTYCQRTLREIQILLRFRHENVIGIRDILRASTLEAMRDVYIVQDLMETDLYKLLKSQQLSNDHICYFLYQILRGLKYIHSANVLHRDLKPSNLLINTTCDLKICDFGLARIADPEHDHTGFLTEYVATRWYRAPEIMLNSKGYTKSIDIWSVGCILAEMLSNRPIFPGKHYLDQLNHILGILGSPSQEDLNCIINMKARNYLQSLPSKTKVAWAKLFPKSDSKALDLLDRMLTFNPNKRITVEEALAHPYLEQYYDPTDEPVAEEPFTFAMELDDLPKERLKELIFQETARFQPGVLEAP

Compound in this assay: C=CC(=O)N1CCC[C@@H](n2nc(-c3ccc(Oc4ccccc4)cc3)c3c(N)ncnc32)C1 [ibrutinib]
Kind of assay: log2 fold change, soluble protein after heating vs DMSO (PISA); higher = thermal stabilisation; K562 lysate, 10 uM; active = over 0.2 and 3.5 SD of the protein, either way, in both replicates (recomputed). An outline of the steps: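 K562 pellets were dounce-homogenised in PBS pH 7.4 with 1 mM MgCl2, and the crude extract at 1 mg/mL protein was treated with 10 μM compound for 30 min. Aliquots were heated for 3 min across 48°C-58°C, pooled, and brought to 0.5% NP-40 at 4°C; soluble protein was the supernatant after 21,000xg for 90 min. Soluble protein was quantified by TMTpro 16plex LC-MS/MS with channel sums equalised, and reported as log2 fold change in thermal stability against DMSO controls, with values from duplicates.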
Turning to MCMBP isoform 2 (UniProt Q9BTE3), the log2 fold change was -0.032 (inactive).

As to MAP4K5 (UniProt Q9Y4K4), the log2 fold change was 0.029 (inactive).

For the target MACO1 (UniProt Q8N5G2), the log2 fold change was 0 (inactive).

With LEPROT (UniProt O15243), the log2 fold change is 0.005 (inactive).

On to KLHL12 isoform 2 (UniProt Q53G59), for which the log2 fold change was 0.156 (inactive).

As to LSS (UniProt P48449), the log2 fold change was -0.009 (inactive).

For the target KIF4B (UniProt Q2VIQ3), the log2 fold change is 0.027 (inactive).

Consider MRPL27 (UniProt Q9P0M9), for which the log2 fold change was -0.046 (inactive).

As to MED25 isoform 3 (UniProt Q71SY5), the log2 fold change is -0.034 (inactive).

For the target MAP7D3 (UniProt Q8IWC1), the log2 fold change is -0.073 (inactive).

Consider MITD1 (UniProt Q8WV92), for which the log2 fold change is 0.007 (inactive).

Regarding MED14 (UniProt O60244), the log2 fold change was 0.002 (inactive).

Consider LIMK2 isoform 3 (UniProt P53671), for which the log2 fold change is 0.129 (inactive).

On to LAMP1 (UniProt P11279), for which the log2 fold change is 0.034 (inactive).

For MAPK3 (UniProt P27361), the log2 fold change was 0.001 (inactive).

With MRPL35 (UniProt Q9NZE8), the log2 fold change was -0.019 (inactive).

MAN2B2 (UniProt Q9Y2E5): the log2 fold change is -0.019 (inactive).

For the target MAST2 (UniProt Q6P0Q8), the log2 fold change was 0.136 (inactive).

As for MGST3 (UniProt O14880), the log2 fold change was 0.06 (inactive).

On to MAPK14 (UniProt Q16539), for which the log2 fold change is 0.042 (inactive).

On to LRRC7 (UniProt Q96NW7), for which the log2 fold change was -0.081 (inactive).

In the case of MIF4GD isoform 3 (UniProt A9UHW6), the log2 fold change was 0.108 (inactive).

As to MME (UniProt P08473), the log2 fold change is 0.286 (inactive).

(Values after the supplement of paper PMC10849652.)
